PubChem BioAssay
The source made the active and inactive calls.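 Rule for the calls, unless noted: active = compound raises insulin release from rat beta cells at 5 mM glucose, no numeric limit stated; inactive = the rest.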

Tests used:
[1] = stimulators of nuclear beta-catenin in C2C12, primary screen, imaging, WNT3A-conditioned medium, mouse C2C12, NPC library (AID 1117326; in the data active = nuclear beta-catenin stimulation mostly above about 4.2%, no sharp cut-off; inactive = mostly below about 10%; note: reference of the scale not given here); settings: stronger effect = higher value
[2] = stimulators of insulin release from INS-1E, primary screen, cell-based, 5 mM glucose, NPC library (AID 1117329); settings: rat INS-1E insulin secretion, at 10 µM, stronger effect = higher value; note: reference of the scale not given here
[3] = growth inhibition of GSK3B-pretreated HCT116 cells – cell-based, CellTiter-Glo, 0.2 to 20 µM (AID 1117336;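 active = compounds lowering colon cancer cell viability after pretreatment blocking the GSK3B kinase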); settings: HCT116 viability after GSK3B inhibitor, at 20 µM, stronger effect = higher value
[4] = inhibition of endothelial tube formation, primary screen, imaging, VEGF stimulated, CD31 staining, tube area, NPC library (AID 1117340;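 active = compound that reduces growth-factor-driven endothelial tube area in a mixed cell culture, no cutoff stated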); settings: VEGF-stimulated ADSC/ECFC co-culture, at 10 µM, stronger effect = higher value
[5] = glucagon-like peptide 1 release enhancers, primary assay, NCI-H716 cell line, NPC library (AID 1117341;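 active = compound raises GLP1 secretion from the human gut endocrine cells, with no numeric limit stated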; note: reference of the scale not given here); settings: NCI-H716 cells, at 10 µM, stronger effect = higher value
[6] = HCT116 colon cancer cell growth inhibition, primary screen, CellTiter-Glo luminescence, NPC library (AID 1117342;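 active = compounds that lower survival of HCT116 colon cancer cells in the luminescence readout, no numeric limit stated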); settings: at 20 µM (top of the series)
[7] = CellTiter-Glo luminescent readout of SW480 viability loss, NPC library primary (AID 1117343;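 active = compounds that lower viability of the colon cancer cells in the luminescence readout, with no numeric limit stated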); settings: CellTiter-Glo luminescence; at 20 µM (top of the series)
[8] = decreased DLD-1 cellular survival, CellTiter-Glo luminescent readout, NPC compound collection, primary HTS (AID 1117346;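 active = compounds that lower survival of DLD-1 colon cancer cells in the luminescence readout, no cutoff given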); settings: DLD-1 viability, CellTiter-Glo luminescence; at 20 µM (top of the series)

| Compound | nuclear beta-catenin stimulation ([1]; at 10 µM) | nuclear beta-catenin stimulation ([1]; stimulation, at 2 µM) [%] | insulin secretion stimulation [2] | viability decrease [3] | tube area decrease [4] | GLP1 secretion stimulation [5] | inhibition of viability [6] | viability decrease (inhibition) [7] | viability decrease (inhibition) [8] |
| --- | --- | --- | --- | --- | --- | --- | --- | --- | --- |
| Cc1cc(O)c(C)c(C)c1O | 2.1% (inactive) | -0.4 | 1.3% (inactive) | 4.5% (inactive) | -1.3% (inactive) | -0.5% (inactive) | -1.8% (inactive) | -15.7% (inactive) | -26.1% (inactive) |
| CNc1c2c(nn1C)CCCC2 | 0.2% (inactive) | 0.4 | 0% (inactive) | -3.4% (inactive) | 16.1% (inactive) | 0% (inactive) | -4.2% (inactive) | -2.2% (inactive) | 0.1% (inactive) |
| CCCCN(CCN(CCCC)C(=O)N1CCOCC1)C(=O)N1CCOCC1 | 1.4% (inactive) | 1 | 1.1% (inactive) | -64.8% (inactive) | 17.8% (inactive) | 0.9% (inactive) | 25.7% (inactive) | 2.8% (inactive) | 24.1% (inactive) |
| O=C(Oc1ccccc1)c1ccccc1O | -0.5% (inactive) | -1 | -1.5% (inactive) | -4.35% (inactive) | 14.3% (inactive) | -1.2% (inactive) | 9.1% (inactive) | 84.4% (active) | 12.1% (inactive) |
| CC1(C)OC[C@@H](COC(=O)CCc2ccc(OC[C@@H](O)CNCCNC(=O)N3CCOCC3)cc2)O1 | 0.8% (inactive) | 1.1 | 4% (inactive) | -3.9% (inactive) | -22.2% (inactive) | 0.6% (inactive) | 8% (inactive) | 33.8% (inactive) | 44% (inactive) |
| CC(C)(C)C1CCC(CC2=C(O)c3ccccc3C(=O)C2=O)CC1 (stereo not given) | 2% (inactive) | -0.5 | -0.2% (inactive) | 110% (active) | 109% (active) | 5.8% (inactive) | 106% (active) | 140% (active) | 98.4% (active) |
| CCCc1ncc(C(=O)O)s1 | -1.1% (inactive) | -1.2 | 4.2% (inactive) | -8.2% (inactive) | 9.7% (inactive) | -5.4% (inactive) | 5.1% (inactive) | 2.1% (inactive) | -6.8% (inactive) |
| Cc1cn([C@@H]2O[C@H](CO)[C@@H](O)[C@H]2F)c(=O)[nH]c1=O | -2.3% (inactive) | -0.8 | 0.3% (inactive) | 26.6% (inactive) | -11.7% (inactive) | -3% (inactive) | 4.6% (inactive) | 3.1% (inactive) | 6.8% (inactive) |
| COc1cc2[nH]c(=O)[nH]c(=O)c2cc1OC | 0.1% (inactive) | 1.1 | -1.8% (inactive) | 6.35% (inactive) | -8.3% (inactive) | 3.1% (inactive) | -1.4% (inactive) | 47.6% (inactive) | 0.05% (inactive) |
| CC1(C)O[C@@H]2C[C@H]3[C@@H]4CCC5=CC(=O)C=C[C@]5(C)[C@@H]4[C@@H](O)C[C@]3(C)[C@]2(C(=O)CO)O1 | 0.6% (inactive) | 1.2 | -1% (inactive) | -46.1% (inactive) | 4.9% (inactive) | 1.2% (inactive) | -6.5% (inactive) | -17.7% (inactive) | -7.4% (inactive) |
| CCOc1ccccc1O[C@H](c1ccccc1)[C@H]1CNCCO1 | -0.4% (inactive) | -2.9 | 5.4% (inactive) | -2.9% (inactive) | -5.2% (inactive) | 0.6% (inactive) | 22.7% (inactive) | 6.2% (inactive) | 18.8% (inactive) |
| c1ccc(CNCCNCc2ccccc2)cc1 | 4% (inactive) | 4.4 | 3.4% (inactive) | -31.8% (inactive) | -24% (inactive) | 2.1% (inactive) | -6.83% (inactive) | 20% (inactive) | -22.2% (inactive) |
| CCOC(=O)NNc1ccc(N(CC)CC(C)O)nn1 (stereo not given) | -1.1% (inactive) | 0.1 | 0.3% (inactive) | -1% (inactive) | -17.2% (inactive) | 1.1% (inactive) | 6.1% (inactive) | 2.6% (inactive) | 1% (inactive) |
| Nc1ccc([N+](=O)[O-])c(C(F)(F)F)c1 | 0.5% (inactive) | -1 | 0.2% (inactive) | 13.2% (inactive) | 1.1% (inactive) | -0.8% (inactive) | 26.5% (inactive) | -16.7% (inactive) | 18.5% (inactive) |
| CCCOC(C(=O)OC1CCN(C)CC1)(c1ccccc1)c1ccccc1 | 0.8% (inactive) | 1.5 | 0.3% (inactive) | 54.2% (active) | 19.1% (inactive) | 21.3% (active) | 84.8% (active) | 107% (active) | 57.7% (active) |
